Bioassay records: PubChem, National Center for Advancing Translational Sciences (NCATS)
PNC assembly inh: perinucleolar compartment assembly inhibition | activity change (PNC), negative = inhibition, % at 10 µM | AID 2417 | PC3M PTB-GFP, PNC prevalence imaging, 16 h; stronger effect = lower value | 140,000 tested, 3.1% active;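 active means readout at or below -70, meaning at least 70% loss of cells showing the perinucleolar compartment, a nuclear body marking cancer cells; inconclusive means readout between -30 and a set limit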
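Compounds are pinned in duplicate onto adhered PC3M cells stably expressing GFP-tagged PTB and incubated 16 h at 37 C. Cells are then fixed, nuclei stained with Hoechst, and PNC-positive cells counted.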
HPGD block: HPGD (human) dehydrogenase inhibition; P15428; purified HPGD, NADH fluorescence kinetic, PGE2 substrate; Potency, µM, hits mostly inhibitors; 150,000 tested, 4.3% active; AID 894
Target sequence (P15428 whole entry, looked up): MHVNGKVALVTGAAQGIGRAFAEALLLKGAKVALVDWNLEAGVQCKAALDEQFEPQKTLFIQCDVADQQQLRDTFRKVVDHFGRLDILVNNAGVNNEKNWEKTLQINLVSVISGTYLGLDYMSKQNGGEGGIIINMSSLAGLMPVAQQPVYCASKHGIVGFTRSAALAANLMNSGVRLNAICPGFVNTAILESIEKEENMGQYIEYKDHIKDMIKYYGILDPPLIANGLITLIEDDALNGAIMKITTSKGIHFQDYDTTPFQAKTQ
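20 nM HPGD preincubated 15 min at room temperature with compound in 50 mM Tris-HCl pH 8, 0.01% Tween 20. Started with 1 mM NAD+ and 30 uM prostaglandin E2; NADH fluorescence (360/450 nm) read 5 times over 30-s intervals, last minus first.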
KDM4E inh: inhibitors of human JMJD2E histone demethylase | B2RXH2 | JMJD2E catalytic domain, FDH-coupled NADH fluorescence (FDH is formaldehyde dehydrogenase) | Potency, µM (highest dose often 57.1 µM), hits mostly inhibitors | 230,000 tested, 1.6% active | AID 2147; further: nearly all actives have a fitted effect of over 50% in size
Target sequence (B2RXH2 1-337 limits assumed): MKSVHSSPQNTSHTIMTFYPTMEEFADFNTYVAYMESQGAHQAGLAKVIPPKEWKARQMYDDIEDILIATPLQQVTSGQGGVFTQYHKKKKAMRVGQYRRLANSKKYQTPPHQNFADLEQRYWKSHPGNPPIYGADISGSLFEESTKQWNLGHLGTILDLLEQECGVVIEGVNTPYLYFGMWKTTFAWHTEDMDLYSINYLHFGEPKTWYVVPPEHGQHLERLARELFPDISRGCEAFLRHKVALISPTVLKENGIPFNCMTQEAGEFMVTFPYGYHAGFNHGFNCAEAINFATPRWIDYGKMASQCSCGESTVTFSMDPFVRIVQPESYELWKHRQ
ALDH1A1 block: inhibitors of human aldehyde dehydrogenase 1A1; AID 1030; Purified ALDH1A1, NADH fluorescence, propionaldehyde substrate; Potency, µM (doses to about 75.3 µM), actives largely listed as inhibitors; 220,000 tested, 7.3% active; P00352
Each line names hits and unclear results; the compound was inactive in the other large screens. A selection: hits, their analogues and other compounds. The true share with any hit is near 11%. Unless noted, the call rests on the fitted dose curve; in most records, active means well fitted inhibition curve with a large enough effect (not every such curve was filed as active); inconclusive means small, poorly fitted or top-dose-only effect, or another doubt; inactive means no such curve, though single readings can be large or run the other way.

O=c1c(O)cc(C2Oc3cc(O)cc(O)c3CC2O)cc2c(C3Oc4cc(O)cc(O)c4CC3O)cc(O)c(O)c12 (stereo unspecified)	HPGD block 13µM, KDM4E inh 25µM (no result: PNC assembly inh)
O=C(CCNC(=O)c1ccccc1Cl)Nc1nnc(C2CC2)s1	none (no result: PNC assembly inh, HPGD block)
COc1ccc(C)cc1-n1nnnc1SCC1CCCCO1 (stereo unspecified)	ALDH1A1 block 32µM
O=CNC(n1cnc2c(N3CCOCC3)ncnc21)C(Cl)(Cl)Cl (stereo unspecified)	none (no result: PNC assembly inh, HPGD block, ALDH1A1 block)
CCOC(=O)c1sc(=S)n(-c2ccc(C)cc2)c1N	ALDH1A1 block 14µM (no result: PNC assembly inh, HPGD block)
CC(=O)Nc1ccc(NC(=O)COc2c(C)cc(Br)cc2C)cc1	none (no result: PNC assembly inh, HPGD block)
COc1ccc(NN=Nc2nc3c([nH]2)c(=O)n(C)c(=O)n3C)cc1	KDM4E inh inconclusive, ALDH1A1 block 8.9µM (no result: PNC assembly inh, HPGD block)
C/C(CC(=O)Nc1cc(Cl)ccc1Cl)=N\NC(N)=S	ALDH1A1 block 13µM
O=C(CSc1nnc(-c2ccc(F)cc2)o1)Nc1ccc(S(=O)(=O)N2CCCC2)cc1	ALDH1A1 block 16µM
O=C(c1ccc(OC2CCN(Cc3ccccn3)CC2)cc1)N1CCCCO1	ALDH1A1 block inconclusive (no result: PNC assembly inh, HPGD block)
COc1ccc(-c2nc3ccccc3s2)cc1O	PNC assembly inh -90, HPGD block inconclusive, KDM4E inh inconclusive, ALDH1A1 block inconclusive
CCCOc1ccc(N2C(=O)CC(SCCc3nc4ccccc4[nH]3)C2=O)cc1 (stereo unspecified)	ALDH1A1 block inconclusive (no result: PNC assembly inh, HPGD block)
Cc1cccc(NC(=O)CN2C(=O)S/C(=C\c3cc(C)n(C)c3C)C2=O)c1	PNC assembly inh inconclusive
CCC(=O)Nc1cccc(NC(=O)c2ccccc2Br)c1	none
O=c1c(CCc2ccccc2)nc2cncnc2n1Cc1ccccc1	ALDH1A1 block 25µM (no result: PNC assembly inh, HPGD block, KDM4E inh)
CCc1ccc(NC(=O)COC(=O)CN2C(=O)COc3ccccc32)cc1	none
Cn1nc(OCC(=O)O)cc1C(F)(F)F	none (no result: PNC assembly inh, HPGD block)
Cc1cc(C)c(-c2cc([C@H](C)O/N=C\[C@@H](C)[C@H](OCc3ccccc3)C(C)C)on2)c(C)c1	none (no result: PNC assembly inh, HPGD block, KDM4E inh)
CC(CO)(CO)Nc1ncnc2ccccc12	none (no result: PNC assembly inh, KDM4E inh)
CC1CCN(C(=S)c2ccc3c(c2)OCO3)CC1	HPGD block 28.2µM, ALDH1A1 block inconclusive
O=C(NCCc1ccccc1)C(=O)Nc1ccc([N+](=O)[O-])cc1	none (no result: PNC assembly inh, HPGD block)
CC1=NOC(=O)/C1=C\c1ccc(-c2ccccc2Br)o1	ALDH1A1 block 18µM (no result: PNC assembly inh, HPGD block)
NC(=O)N/N=C/c1coc2ccc3ccccc3c2c1=O	none (no result: PNC assembly inh, HPGD block)
O=C1CSC(c2ccccc2Cl)N1 (stereo unspecified)	none (no result: PNC assembly inh, HPGD block)
Cc1ccccc1C(=O)NC1CCN(Cc2nnnn2C2CCCC2)CC1	none
CC1=CC(C)(C)N(C(=O)CN2C(=O)c3ccccc3C2=O)c2ccccc21	ALDH1A1 block inconclusive
CCCOc1cccc(C2/C(=C(/O)c3ccc(OC)cc3)C(=O)C(=O)N2CCN(C)C)c1 (stereo unspecified)	ALDH1A1 block 16µM
COc1ccc(C2CN=NC2C(=O)c2ccccc2)cc1 (stereo unspecified)	none (no result: PNC assembly inh, HPGD block, ALDH1A1 block)
Cc1ccc(/C=C2\SC(N3CCN(C(c4ccccc4)c4ccccc4)CC3)=NC2=O)o1	HPGD block 3.55µM
Cc1ccc([N+](=O)[O-])cc1NC(=O)c1ccoc1C	PNC assembly inh inconclusive, ALDH1A1 block 20µM
CC(C(=O)Nc1ccccc1-c1ccccc1)N1CCN(Cc2ccccc2)CC1 (stereo unspecified)	ALDH1A1 block 14.1µM (no result: PNC assembly inh, HPGD block)
COc1ccc(CN(C(=O)c2nsc(Cl)c2Cl)C(C(=O)NC2CCCCC2)c2ccc(OC)cc2)cc1 (stereo unspecified)	ALDH1A1 block 7.1µM
CCc1ccc2c(CN3CCN(S(=O)(=O)c4cccs4)CC3)cc(=O)oc2c1	PNC assembly inh inconclusive, ALDH1A1 block 13µM
CC(C)(C)NS(=O)(=O)c1ccc(CCC(=O)NCc2ccc3c(c2)OCO3)cc1	none
Nc1cc(Cl)ccc1Oc1ccc(Cl)cc1	HPGD block 22µM, KDM4E inh inconclusive, ALDH1A1 block 1.6µM
CC(=O)Nc1ccc(S(=O)(=O)N2CCN(CC3CC4C=CC3C4)CC2)cc1 (stereo unspecified)	KDM4E inh inconclusive, ALDH1A1 block 4.47µM (no result: PNC assembly inh, HPGD block)
Cc1c(Cl)cnc(NC(=O)COC(=O)c2ccc([N+](=O)[O-])s2)c1Cl	PNC assembly inh inconclusive, HPGD block inconclusive, ALDH1A1 block 11µM
CCOC(=O)N1CCN(C(=O)CSCC(=O)Nc2nc(-c3ccc(OC)cc3)cs2)CC1	none
Cc1cc(C)cc(NC(=O)C(=O)NCc2ccccn2)c1	PNC assembly inh -84
O=C(COc1ccccc1-c1ccccc1)NN=C1CCCC1	ALDH1A1 block 11µM (no result: PNC assembly inh, HPGD block)
N#CC1=C(N)SC(N)=C(C#N)C1C1CC=CCC1 (stereo unspecified)	ALDH1A1 block inconclusive
CCCNC(=O)/C=C/C(=O)O	none (no result: PNC assembly inh, HPGD block)
O=C(O)CCCNS(=O)(=O)c1ccc2ccccc2c1	ALDH1A1 block 3.16µM
Cc1ccc(NNC(=S)Nc2ccc(C(C)C)cc2)c(C)c1	HPGD block inconclusive, ALDH1A1 block 22µM
O=C(CSCc1ccc(Cl)cc1)Nc1ccccc1O	none (no result: PNC assembly inh, HPGD block)
O=C(Cc1n[nH]c(=O)[nH]c1=O)N/N=C/c1c(O)ccc2ccccc12	none (no result: PNC assembly inh, HPGD block)
CSCCNC(=O)Nc1c(-c2c(Cl)cccc2Cl)noc1C	none (no result: PNC assembly inh, HPGD block)
COc1ccc(S(=O)(=O)N(C)CC(=O)Nc2ccc(C(F)(F)F)cc2)cc1Cl	none
CCN(CC)S(=O)(=O)c1ccc(C(=O)NCc2n[nH]c(=S)n2-c2ccc(Cl)c(Cl)c2)cc1	ALDH1A1 block 1.4µM (no result: PNC assembly inh, HPGD block)
Cc1cc(/C=C2/NC(=O)N(c3ccccc3)C2=O)c(C)n1-c1cccnc1	KDM4E inh 20µM, ALDH1A1 block 4.47µM
O=[N+]([O-])c1cc(C(F)(F)F)cc([N+](=O)[O-])c1NCCNC(=S)Nc1cccc(F)c1	ALDH1A1 block inconclusive (no result: PNC assembly inh, HPGD block)
Cc1cc(NC(=O)CC(C)(C)C)nc2c1c(=O)oc1ccccc12	PNC assembly inh -118.9, ALDH1A1 block inconclusive
O=C(NNC(=S)NC(=O)c1ccco1)c1ccc(NC(=O)c2ccccc2)cc1	KDM4E inh inconclusive (no result: PNC assembly inh, HPGD block)
COc1ccc(COC(=O)N/N=C2/C[C@@H](O)[C@@H](O)[C@@H]3[C@@H]4C(=O)N(Cc5ccccc5)C(=O)[C@H]4CC[C@H]23)cc1	none (no result: PNC assembly inh, HPGD block, KDM4E inh)
CCN(CC)c1ccc(C=O)c(OC)c1	ALDH1A1 block 4µM (no result: PNC assembly inh, HPGD block)
Cc1ccccc1Nc1oc(-c2ccccc2)nc1-c1cccc2ccccc12	ALDH1A1 block 25µM (no result: PNC assembly inh)
O=C(c1cc2c(ccc3ccccc32)oc1=O)N1CCCC1	HPGD block inconclusive, KDM4E inh inconclusive, ALDH1A1 block inconclusive
O=c1[nH]c2ccc(Cl)cc2c(=O)n1Cc1ccco1	ALDH1A1 block inconclusive
O=C1C2C3C=CC(CC3)C2C(=O)N1/N=C/c1c[nH]c2ccccc12 (stereo unspecified)	ALDH1A1 block inconclusive (no result: PNC assembly inh, HPGD block)
CCc1ccccc1NC(=S)N(CCOC)C(C)c1ccco1 (stereo unspecified)	none (no result: PNC assembly inh, HPGD block, ALDH1A1 block)
COc1ccc(C)cc1NC(=O)C(NCC1CCCO1)c1ccccc1 (stereo unspecified)	ALDH1A1 block 17.8µM
O=[N+]([O-])c1cccc(-c2noc(-c3cccs3)n2)c1	none (no result: PNC assembly inh, HPGD block, ALDH1A1 block)
O=C(NCc1ccc(F)cc1)c1ccc(CS(=O)(=O)Cc2ccccc2F)o1	ALDH1A1 block 13µM
